Experimental data taken from PubChem BioAssay.
A number with no mark means an inactive call. The rule behind the calls is not given here.

The compounds below were run against Pantothenate synthetase (Mycobacterium tuberculosis (strain ATCC 25618 / H37Rv)) (UniProt P9WIL5) (assay: Coupled enzyme confirmation of inhibitors against recombinant Mtb PanC (AID 375;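 note: 0% = full reaction with vehicle and 100% = no enzyme background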)). Conditions: coupled enzyme assay; at 10 µM, active compounds read high.
Chain of Pantothenate synthetase (Mycobacterium tuberculosis (strain ATCC 25618 / H37Rv)) (P9WIL5 whole entry, looked up): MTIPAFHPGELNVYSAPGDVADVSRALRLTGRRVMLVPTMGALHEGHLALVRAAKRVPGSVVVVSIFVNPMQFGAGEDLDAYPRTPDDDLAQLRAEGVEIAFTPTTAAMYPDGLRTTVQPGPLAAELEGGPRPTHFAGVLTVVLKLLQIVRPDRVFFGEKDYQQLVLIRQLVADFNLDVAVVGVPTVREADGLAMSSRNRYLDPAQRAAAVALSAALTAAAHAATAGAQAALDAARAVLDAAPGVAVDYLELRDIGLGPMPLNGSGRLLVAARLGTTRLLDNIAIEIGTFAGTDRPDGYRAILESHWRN

Structure (SMILES)	inhibition [%]
COc1ccc(C(=O)c2ccc(OC)c(N)c2)cc1N	0
CCSC(SCC)[C@H](O)[C@@H](O)[C@H](O)[C@H](O)CO	2
O=C(NCCCN1CCCC1=O)c1ccc2c(c1)NC(=O)C(N1CCOCC1)S2 (centres undefined)	2
c1ccc(C(Cc2nc(-c3ccccn3)no2)c2ccccc2)cc1	0
O=C(Nc1ccccn1)N1CCOCC1	4
CC(C)Cn1c2c(c(O)c(C(=O)Nc3ncccc3O)c1=O)CCCC2	0
Cc1cc(C(N)=O)c2cc(Br)ccc2n1	10
O=C(CSc1nc2ccccc2[nH]1)N1CCCCC1	0
O=S(=O)(c1ccccc1)N(Cc1nc(-c2ccccc2)no1)C1CCCCC1	0
COCCNC(=O)c1cc2c(-c3ccccc3F)nn(C)c2s1	8
COc1ccc(CCNC(=O)C2CCCN(c3nn4c(=O)cc(C)nc4s3)C2)cc1OC (centres undefined)	0
Cc1ccc(C)n1-n1c(C)nc2sc(-c3ccccc3)cc2c1=O	0
O=C(O)CCc1ccc(-c2cccs2)o1	6
CN(C)CCOC(=O)C(c1ccccc1)C1(O)CCCC1 (centres undefined)	5
Oc1c(C(c2ccccc2)N2CCc3ccccc3C2)sc2ncnn12 (centres undefined)	0
O=C(O)C1CC(=O)N(c2ccc(OCc3ccccc3Cl)cc2)C1 (centres undefined)	0
CCN1CCN(c2ncnc3c2cnn3-c2ccc(C)cc2C)CC1	9
CN(C)C(=O)CN(c1ccc(F)c(Cl)c1)S(C)(=O)=O	5
COc1ccccc1OCC(O)COC(N)=O (centres undefined)	6
CC(C)n1nnnc1SCC(=O)Nc1ccccc1N1CCOCC1	1

Structure (SMILES)	inhibition [%]
COC(=O)c1[nH]c2ccc(C)cc2c1NC(=O)CN1CCC(C)CC1	0
C=CCSc1n[nH]c(-c2ccc(OC)cc2)n1	0
Cc1c(C(=O)N2CCOCC2)oc2ccc(S(=O)(=O)N3CCCC3)cc12	0
Cc1ccc(N(CC(O)CN2CCCC2)S(=O)(=O)c2ccc(C)cc2)cc1 (centres undefined)	0
CCOC(=O)CNS(=O)(=O)c1c(C)noc1C	0
CCOc1ccc(N(C(C)=O)C2C=CS(=O)(=O)C2)cc1 (centres undefined)	0
COc1ccc(-n2nnc3c(=O)n(C/C=C/c4ccccc4)cnc32)cc1	2
CN(C)CCCN1C(=O)CSC1c1ccccc1 (centres undefined)	0
Nn1c(SCC(=O)NC2CCCCC2)nnc1-c1ccc(Cl)cc1	2
COc1ccc(CNCC(=O)Nc2cc(C)nn2-c2nc(C)cc(C)n2)cc1OC	0
COc1cc(OC)c(C(=O)Nc2ncn[nH]2)cc1OC	0
CCN1CCCC1CNC(=O)CS(=O)(=O)Cc1nc(-c2ccccc2C)oc1C (centres undefined)	0
CCOC(=O)c1[nH]c(C)c(C(=O)NCc2ccccn2)c1C	0
Cc1cccc(N2CCN(C(=O)Cn3ccc4ccccc4c3=O)CC2)c1C	0
CCOC(=O)CN(C(=O)CSc1nnc(-c2ccncc2)n1CCCN(C)C)c1ccccc1	11
CCOc1ccc2ccccc2c1/C=N/n1cncn1	0
CCn1c2ccccc2c2cc(Nc3cc(C)nc4ncnn34)ccc21	0
CCCCc1ccc(NC(=O)C2CCCO2)cc1 (centres undefined)	0
C=CCn1c(-c2ccccc2)c[nH]c1=S	0
